Laboratory results from PubChem BioAssay (Tox21).
Unmarked numbers belong to inactive results. Records with an inconclusive call do not appear. Entries that show only a call come without a potency. The source made the active and inactive calls. Unless noted, the call rests on the fitted dose curve; in most records, active means well fitted curve in the direction sought with a large enough effect in the repeat runs; inconclusive means weak or mixed curves; inactive means flat fitted curve, though single readings scatter.

Assays:
[1] = qHTS assay to test for compound auto fluorescence at 460 nm (blue) in HEK293 cell free culture (AID 720681)
Outline: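 Compounds were added to cell-free DMEM with 10% FBS and fluorescence read directly. The blue channel used 405 nm excitation and 460 nm emission, with triamterene as the reference fluorophore.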

[2] = qHTS assay to test for compound auto fluorescence at 535 nm (green) in HEK293 cell free culture (AID 720682)
Outline: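 No cells present: wells hold DMEM supplemented with 10% FBS, into which compound or vehicle is pinned. Green emission is then recorded (485 nm excitation, 535 nm emission) and scaled to fluorescein.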

[3] = qHTS assay to test for compound auto fluorescence at 590 nm (red) in HEK293 cell free culture (AID 720683)
Outline: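 Cell-free wells of DMEM with 10% FBS received compound, and intrinsic fluorescence was read at excitation/emission 540/590 nm. Values expressed as equivalence to Rose Bengal sodium.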

[4] = qHTS assay to test for compound auto fluorescence at 590 nm (red) in HepG2 cell free culture (AID 720684)
Outline: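 Compound was pinned into wells holding MEM with 10% FBS and no cells, and red fluorescence was read at Ex/Em 540/590 nm. Signal is expressed as auto fluorescence equivalency relative to Rose Bengal sodium.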

[5] = qHTS assay to test for compound auto fluorescence at 535 nm (green) in HepG2 cell free culture (AID 720686)
[6] = qHTS assay to test for compound auto fluorescence at 460 nm (blue) in HepG2 cells (AID 720687)
Outline: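 HepG2 cells in MEM with 10% FBS, attached overnight at 37 C, were exposed to compound or DMSO for 1 hr at 37 C, 5% CO2. Blue fluorescence was read at 405/460 nm, with triamterene as reference fluorophore.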

[7] = molecular target: Glucocorticoid receptor (Homo sapiens) (UniProt P04150); experiment: qHTS assay to identify small molecule agonists of the glucocorticoid receptor (GR) signaling pathway (AID 720691; active means well fitted activation curve with a large enough effect in the signal ratio in the repeat runs, not every such curve was filed as active; the % refers to the signal ratio; further: potency means the concentration at half of the fitted maximal effect)
Outline: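 GR-bla HeLa cells (beta-lactamase reporter under glucocorticoid response element) were plated 4 h at 37 C/5% CO2, given compounds in DMSO, and incubated 18 h at 37 C. LiveBLAzer B/G FRET substrate was added for 2 h at room temperature, then fluorescence intensity read.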

[8] = molecular target: Glucocorticoid receptor (Homo sapiens) (UniProt P04150); experiment: qHTS assay to identify small molecule antagonists of the glucocorticoid receptor (GR) signaling pathway (AID 720692; active means well fitted inhibition curve with a large enough effect in the signal ratio in the repeat runs, not every such curve was filed as active; the % refers to the signal ratio)
Outline: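 GR-bla HeLa cells (beta-lactamase reporter under glucocorticoid response element) were pre-plated 4 h at 37 C, treated with compounds plus 5 nM dexamethasone (final) for 18 h, then read by LiveBLAzer B/G FRET fluorescence after 2 h.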

[9] = qHTS assay to test for compound auto fluorescence at 460 nm (blue) in HepG2 cell free culture (AID 720685)
Outline: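 Compound (23 nL) or DMSO pinned into cell-free MEM with 10% FBS; blue fluorescence read at 405/460 nm excitation/emission, expressed as auto-fluorescence equivalency to triamterene.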

Glucocorticoid receptor (Homo sapiens), sequence (P04150 whole entry, looked up): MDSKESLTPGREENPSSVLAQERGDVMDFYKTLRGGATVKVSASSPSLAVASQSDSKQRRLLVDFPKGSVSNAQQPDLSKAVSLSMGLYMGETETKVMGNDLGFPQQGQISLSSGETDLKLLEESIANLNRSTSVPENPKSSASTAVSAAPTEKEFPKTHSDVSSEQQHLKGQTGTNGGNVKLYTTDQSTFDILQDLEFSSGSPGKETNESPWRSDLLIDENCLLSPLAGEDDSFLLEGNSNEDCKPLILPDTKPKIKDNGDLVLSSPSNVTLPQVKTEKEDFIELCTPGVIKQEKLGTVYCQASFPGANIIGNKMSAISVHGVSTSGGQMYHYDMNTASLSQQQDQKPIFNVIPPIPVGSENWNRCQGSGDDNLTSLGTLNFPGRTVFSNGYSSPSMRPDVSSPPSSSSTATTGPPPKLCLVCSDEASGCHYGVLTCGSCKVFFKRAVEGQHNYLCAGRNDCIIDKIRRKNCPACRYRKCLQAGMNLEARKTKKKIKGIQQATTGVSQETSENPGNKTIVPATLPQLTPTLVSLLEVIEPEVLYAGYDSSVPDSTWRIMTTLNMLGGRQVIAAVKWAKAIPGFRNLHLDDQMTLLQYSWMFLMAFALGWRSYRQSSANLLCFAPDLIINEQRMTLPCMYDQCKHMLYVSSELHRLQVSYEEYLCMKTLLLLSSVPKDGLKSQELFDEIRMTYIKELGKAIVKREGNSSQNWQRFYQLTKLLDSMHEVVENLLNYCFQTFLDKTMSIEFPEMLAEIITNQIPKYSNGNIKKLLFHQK

Nc1c2c(nc3ccccc13)CCCC2O (stereo not drawn)
outcome [1]: inactive
outcome [2]: inactive
outcome [3]: inactive
outcome [4]: inactive
outcome [5]: inactive
outcome [6]: inactive
Potency [7]: inactive
Potency [8]: inactive

CCCCNC(=O)NCCCC
outcome [1]: inactive
outcome [2]: inactive
outcome [3]: inactive
outcome [4]: inactive
outcome [9]: inactive
outcome [5]: inactive
outcome [6]: inactive
Potency [7]: inactive
Potency [8]: inactive

N=c1nc(N2CCCCC2)cc(N)n1O
outcome [1]: inactive
outcome [2]: inactive
outcome [3]: inactive
outcome [4]: inactive
outcome [9]: inactive
outcome [5]: inactive
outcome [6]: inactive
Potency [7]: inactive
Potency [8]: inactive

CN1CCN(c2cc3c(cc2F)c(=O)c(C(=O)O)cn3-c2ccc(F)cc2)CC1
outcome [1]: inactive
outcome [2]: inactive
outcome [3]: inactive
outcome [4]: inactive
outcome [9]: inactive
outcome [5]: inactive
outcome [6]: inactive
Potency [7]: inactive

Cc1ccc(Cl)cc1Cl
outcome [1]: inactive
outcome [2]: inactive
outcome [3]: inactive
outcome [4]: inactive
outcome [5]: inactive
outcome [6]: inactive
Potency [7]: inactive
Potency [8]: inactive

CS(=O)(=O)O
outcome [1]: inactive
outcome [2]: inactive
outcome [3]: inactive
outcome [4]: inactive
outcome [9]: inactive
outcome [5]: inactive
outcome [6]: inactive
Potency [7]: inactive
Potency [8]: inactive

C1CN(CCOCCN2CCOCC2)CCO1
outcome [1]: inactive
outcome [2]: inactive
outcome [3]: inactive
outcome [4]: inactive
outcome [9]: inactive
outcome [5]: inactive
outcome [6]: inactive
Potency [7]: inactive
Potency [8]: inactive

CCOC(=O)c1c(C)n(C)c2ccc(O)cc12
outcome [1]: inactive
outcome [2]: inactive
outcome [3]: inactive
outcome [4]: inactive
outcome [9]: inactive
outcome [5]: inactive
outcome [6]: inactive
Potency [7]: inactive
Potency [8]: inactive

N[C@H](C(=O)O)c1ccc(O)cc1
outcome [1]: inactive
outcome [2]: inactive
outcome [3]: inactive
outcome [4]: inactive
outcome [9]: inactive
outcome [5]: inactive
outcome [6]: inactive
Potency [7]: inactive
Potency [8]: inactive

CCCCOCCOCCOCCCC
outcome [1]: inactive
outcome [2]: inactive
outcome [3]: inactive
outcome [4]: inactive
outcome [5]: inactive
outcome [6]: inactive
Potency [7]: inactive
Potency [8]: inactive

C[N+](C)(C)CCCCCC[N+](C)(C)C
outcome [1]: inactive
outcome [2]: inactive
outcome [3]: inactive
outcome [4]: inactive
outcome [5]: inactive
outcome [6]: inactive

NS(=O)(=O)c1cc2c(cc1Cl)NC(C1CC3C=CC1C3)NS2(=O)=O (stereo not drawn)
outcome [1]: inactive
outcome [2]: inactive
outcome [3]: inactive
outcome [4]: inactive
outcome [9]: inactive
outcome [5]: inactive
outcome [6]: inactive
Potency [7]: inactive
Potency [8]: inactive

N[C@@H](C(=O)N[C@@H]1C(=O)N2C(C(=O)O)=C(Cl)CS[C@H]12)c1ccccc1
outcome [1]: inactive
outcome [2]: inactive
outcome [3]: inactive
outcome [4]: inactive
outcome [9]: inactive
outcome [5]: inactive
outcome [6]: inactive
Potency [7]: inactive

Brc1c(NC2=NCCN2)ccc2nccnc12
outcome [1]: inactive
outcome [2]: inactive
outcome [3]: inactive
outcome [4]: inactive
outcome [9]: inactive
outcome [5]: inactive
outcome [6]: inactive
Potency [7]: inactive
Potency [8]: inactive

O=c1[nH]c(=O)n([C@H]2C[C@H](O)[C@@H](CO)O2)cc1I
outcome [1]: inactive
outcome [2]: inactive
outcome [3]: inactive
outcome [4]: inactive
outcome [9]: inactive
outcome [5]: inactive
outcome [6]: inactive

CCCN1CCCC[C@H]1C(=O)Nc1c(C)cccc1C
outcome [1]: inactive
outcome [2]: inactive
outcome [3]: inactive
outcome [4]: inactive
outcome [5]: inactive
outcome [6]: inactive

C/C=C(\C)C#N
outcome [1]: inactive
outcome [2]: inactive
outcome [3]: inactive
outcome [4]: inactive
outcome [9]: inactive
outcome [5]: inactive
outcome [6]: inactive

CC(=O)OC/C=C(\C)CC/C=C(\C)CCC=C(C)C
outcome [1]: inactive
outcome [2]: inactive
outcome [3]: inactive
outcome [5]: inactive
outcome [6]: inactive

OCCCC1CCCCC1
outcome [1]: inactive
outcome [2]: inactive
outcome [3]: inactive
outcome [4]: inactive
outcome [9]: inactive
outcome [5]: inactive
outcome [6]: inactive

Cc1cc(O)cc2c1O[C@](C)(CCC[C@H](C)CCC[C@H](C)CCCC(C)C)CC2
outcome [1]: inactive
outcome [2]: inactive
outcome [3]: inactive
outcome [9]: inactive
outcome [5]: inactive
outcome [6]: inactive
Potency [7]: inactive

C[C@](N)(Cc1ccc(O)cc1)C(=O)O
outcome [1]: inactive
outcome [2]: inactive
outcome [3]: inactive
outcome [4]: inactive
outcome [9]: inactive
outcome [5]: inactive
outcome [6]: inactive
Potency [7]: inactive

C=COCC1CCC(CO)CC1 (stereo not drawn)
outcome [1]: inactive
outcome [2]: inactive
outcome [3]: inactive
outcome [9]: inactive
outcome [5]: inactive
outcome [6]: inactive
Potency [7]: inactive
Potency [8]: inactive

c1ccc(CC2=NCCN2)cc1
outcome [1]: inactive
outcome [2]: inactive
outcome [3]: inactive
outcome [9]: inactive
outcome [5]: inactive
outcome [6]: inactive

CO[C@]12C[C@@H](COC(=O)c3cncc(Br)c3)CN(C)[C@@H]1Cc1cn(C)c3cccc2c13
outcome [1]: inactive
outcome [2]: inactive
outcome [3]: inactive
outcome [4]: inactive
outcome [9]: inactive
outcome [5]: inactive
outcome [6]: inactive
Potency [7]: inactive
Potency [8]: inactive

CN1CCCC1
outcome [1]: inactive
outcome [2]: inactive
outcome [3]: inactive
outcome [4]: inactive
outcome [9]: inactive
outcome [5]: inactive
outcome [6]: inactive

CC(C)(O)C(=O)c1ccccc1
outcome [1]: inactive
outcome [2]: inactive
outcome [3]: inactive
outcome [4]: inactive
outcome [5]: inactive
outcome [6]: inactive
Potency [7]: inactive
Potency [8]: inactive

NS(=O)(=O)c1cc(C(=O)O)cc(N2CCCC2)c1Oc1ccccc1
outcome [1]: inactive
outcome [2]: inactive
outcome [3]: inactive
outcome [4]: inactive
outcome [9]: inactive
outcome [5]: inactive
outcome [6]: inactive
Potency [7]: 9.1 µM (active)
Potency [8]: inactive

CC(=O)OCC(CCn1cnc2cnc(N)nc21)COC(C)=O
outcome [1]: inactive
outcome [2]: inactive
outcome [3]: inactive
outcome [4]: inactive
outcome [9]: inactive
outcome [5]: inactive
outcome [6]: inactive
Potency [7]: inactive
Potency [8]: inactive

O=[N+]([O-])c1ccc(F)cc1F
outcome [1]: inactive
outcome [2]: inactive
outcome [3]: inactive
outcome [9]: inactive
outcome [5]: inactive
outcome [6]: inactive

COc1ccccc1OCC(O)CN1CCN(CC(=O)Nc2c(C)cccc2C)CC1 (stereo not drawn)
outcome [1]: inactive
outcome [2]: inactive
outcome [3]: inactive
outcome [4]: inactive
outcome [9]: inactive
outcome [5]: inactive
outcome [6]: inactive
Potency [7]: inactive
Potency [8]: inactive

Cc1ccc(=O)n(-c2ccccc2)c1
outcome [1]: inactive
outcome [2]: inactive
outcome [3]: inactive
outcome [4]: inactive
outcome [5]: inactive
outcome [6]: inactive

OC(CCN1CCCCC1)(c1ccccc1)C1CC2C=CC1C2 (stereo not drawn)
outcome [1]: inactive
outcome [2]: inactive
outcome [3]: inactive
outcome [4]: inactive
outcome [9]: inactive
outcome [5]: inactive
outcome [6]: inactive
Potency [7]: inactive
Potency [8]: inactive

CCO/C([O-])=N/c1c[n+](N2CCOCC2)no1
outcome [1]: inactive
outcome [2]: inactive
outcome [3]: inactive
outcome [4]: inactive
outcome [9]: inactive
outcome [5]: inactive
outcome [6]: inactive
Potency [7]: inactive
Potency [8]: inactive

O=C(O)COc1nn(Cc2ccccc2)c2ccccc12
outcome [1]: inactive
outcome [2]: inactive
outcome [3]: inactive
outcome [4]: inactive
outcome [5]: inactive
outcome [6]: inactive
Potency [7]: inactive
Potency [8]: inactive

C[C@@H]1CCN(C(=O)[C@H](CCCN=C(N)N)NS(=O)(=O)c2cccc3c2NC[C@H](C)C3)[C@@H](C(=O)O)C1
outcome [1]: inactive
outcome [2]: inactive
outcome [3]: inactive
outcome [4]: inactive
outcome [5]: inactive
outcome [6]: inactive

CN1CC(=O)NC1=N
outcome [1]: inactive
outcome [2]: inactive
outcome [3]: inactive
outcome [4]: inactive
outcome [9]: inactive
outcome [5]: inactive
outcome [6]: inactive
Potency [7]: inactive
Potency [8]: inactive

O=C(O)Cc1ccc(CCNS(=O)(=O)c2ccc(Cl)cc2)cc1
outcome [1]: inactive
outcome [2]: inactive
outcome [3]: inactive
outcome [4]: inactive
outcome [5]: inactive
outcome [6]: inactive
Potency [7]: inactive
Potency [8]: inactive

O=C(CCCN1CCC(O)(c2cccc(C(F)(F)F)c2)CC1)c1ccc(F)cc1
outcome [1]: inactive
outcome [2]: inactive
outcome [3]: inactive
outcome [4]: inactive
outcome [9]: inactive
outcome [5]: inactive
outcome [6]: inactive
Potency [7]: inactive
Potency [8]: inactive

CN1C(=O)N(C)C(O)C1O (stereo not drawn)
outcome [1]: inactive
outcome [2]: inactive
outcome [3]: inactive
outcome [9]: inactive
outcome [5]: inactive
outcome [6]: inactive
Potency [7]: inactive
Potency [8]: inactive
